Screens deposited in PubChem by several laboratories.
In the library only some 3.2% were active in any assay of this set; here they are far more common.
Mcl1 Bid PPI: disrupts binding of human Mcl-1 to Bid peptide; Q07820; TR-FRET Mcl-1/Bid-Dy647 peptide binding, 1536-well; inhibition, % at 21.7 µM; 220,000 tested, 0.97% active; AID 1021;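 active = compounds that cut the binding signal by more than half at the single screening dose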;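 also: His-tagged Mcl-1 with europium anti-His antibody binding Bid BH3 peptide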
Target sequence (Q07820 whole entry, looked up): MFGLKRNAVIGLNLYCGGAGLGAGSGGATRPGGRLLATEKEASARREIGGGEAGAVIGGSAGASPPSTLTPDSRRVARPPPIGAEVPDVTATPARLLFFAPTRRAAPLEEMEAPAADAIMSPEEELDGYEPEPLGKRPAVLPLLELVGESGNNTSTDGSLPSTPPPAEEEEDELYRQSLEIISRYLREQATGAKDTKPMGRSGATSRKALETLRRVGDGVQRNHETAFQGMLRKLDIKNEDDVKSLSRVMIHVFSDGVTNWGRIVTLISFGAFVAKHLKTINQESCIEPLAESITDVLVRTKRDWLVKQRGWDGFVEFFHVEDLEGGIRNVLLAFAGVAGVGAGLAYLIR
Mcl1-Noxa inh: disrupts binding of human Mcl-1 to Noxa peptide; TR-FRET Mcl-1/Noxa peptide binding, 2 h; 220,000 tested, 1.5% active; inhibition, % at 21.7 µM;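 active = compounds that cut the protein-peptide binding signal by more than 50% relative to plate controls in a single-dose test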;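 also: His-tagged Mcl-1 with rhodamine Noxa BH3 peptide and terbium anti-His antibody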
Bim-Mcl-1: human Bim-Mcl-1 interaction inhibition; Q07820; Bead-based flow cytometry, Bim peptide-Mcl-1 binding; inhibition, % at 10 µM; 190,000 tested, 0.1% active; AID 1009; in the data active = inhibition above about 40%
NCF1 inh: blocks human p47phox regulatory protein of NADPH oxidases; inhibition, % at 24.7 µM; p47phox/p22phox peptide binding, fluorescence polarization, 2 h; 220,000 tested, 0.53% active; AID 1274;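 active = inhibition above about 30%, limit read from the data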
14-3-3 Bad PPI: disrupts binding of bovine 14-3-3 zeta to phospho-Bad peptide | P63103 | TR-FRET 14-3-3zeta/Dy647-pBad peptide displacement, 1 h | inhibition, % at 21.7 µM | 220,000 tested, 0.71% active;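 active = inhibition above about 70%, limit read from the data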
Numbers stand for hits.

Results for O=C(O)CC(C(=O)O)N1C(=O)/C(=C/C=C/c2ccco2)SC1=S (centres undefined) ?
Mcl1 Bid PPI: inactive; Mcl1-Noxa inh: 85.3; NCF1 inh: inactive; 14-3-3 Bad PPI: 74.4

What do the screens show for `COCCCNCCCCOc1c(Cl)cc(C)cc1Br`?
Mcl1 Bid PPI: inactive; Mcl1-Noxa inh: inactive; Bim-Mcl-1: inactive; NCF1 inh: inactive; 14-3-3 Bad PPI: 79.2

What do the screens show for `Cc1cccc(/C=C\c2nc3ccccc3c(=O)[nH]2)c1`?
Mcl1 Bid PPI: inactive; Mcl1-Noxa inh: inactive; Bim-Mcl-1: inactive; NCF1 inh: inactive; 14-3-3 Bad PPI: inactive

How did COC(=O)c1ccccc1NC(=O)NCc1ccncc1 do in these assays?
Mcl1 Bid PPI: inactive; Mcl1-Noxa inh: inactive; Bim-Mcl-1: inactive; NCF1 inh: inactive; 14-3-3 Bad PPI: inactive

How did CC(N=C1NS(=O)(=O)c2ccccc21)C(=O)N1CCc2ccccc2C1 (centres undefined) do in these assays?
Mcl1 Bid PPI: inactive; Mcl1-Noxa inh: inactive; Bim-Mcl-1: inactive; NCF1 inh: inactive; 14-3-3 Bad PPI: inactive

What do the screens show for `O=C(NCCCN1CCCCCC1)C1CC(=O)N(CCc2ccccc2)C1` (centres undefined)?
Mcl1 Bid PPI: inactive; Mcl1-Noxa inh: inactive; Bim-Mcl-1: inactive; NCF1 inh: 55; 14-3-3 Bad PPI: inactive

Results for CCCC(c1nnnn1Cc1ccco1)N1CCC(C(N)=O)CC1 (centres undefined) ?
Mcl1 Bid PPI: inactive; Mcl1-Noxa inh: inactive; Bim-Mcl-1: inactive; NCF1 inh: inactive; 14-3-3 Bad PPI: 71

What do the screens show for `O=C1/C(=C\c2ccccn2)SC(=S)N1c1ccc(S(=O)(=O)Nc2nccs2)cc1`?
Mcl1 Bid PPI: inactive; Mcl1-Noxa inh: 82; NCF1 inh: inactive; 14-3-3 Bad PPI: inactive

How did Cc1ccc(O)c(N=CC2=C(O)c3ccccc3C2=O)c1 do in these assays?
Mcl1 Bid PPI: inactive; Mcl1-Noxa inh: 63; Bim-Mcl-1: inactive; NCF1 inh: inactive; 14-3-3 Bad PPI: inactive

Results for Cn1c(=Nc2ccccc2)sc2ccccc21 ?
Mcl1 Bid PPI: inactive; Mcl1-Noxa inh: inactive; Bim-Mcl-1: inactive; NCF1 inh: inactive; 14-3-3 Bad PPI: inactive

What do the screens show for `O=C(Nc1ccc(Cl)c(Cl)c1)Nc1ccc([N+](=O)[O-])cn1`?
Mcl1 Bid PPI: inactive; Mcl1-Noxa inh: 52.7; NCF1 inh: inactive; 14-3-3 Bad PPI: inactive

Results for Cc1onc(-c2c(Cl)cccc2Cl)c1C(=O)N1CCN(c2ncccn2)CC1 ?
Mcl1 Bid PPI: inactive; Mcl1-Noxa inh: inactive; Bim-Mcl-1: inactive; NCF1 inh: 54.9; 14-3-3 Bad PPI: inactive

Results for O=C(Oc1ccccc1)c1ccc2c(c1)C(=O)N(Cc1ccncc1)C2=O ?
Mcl1 Bid PPI: inactive; Mcl1-Noxa inh: inactive; NCF1 inh: inactive; 14-3-3 Bad PPI: inactive

Results for CCC(C)NCCOCCSc1ccc(Cl)cc1 (centres undefined) ?
Mcl1 Bid PPI: 52; Mcl1-Noxa inh: inactive; Bim-Mcl-1: inactive; NCF1 inh: inactive; 14-3-3 Bad PPI: inactive

Results for CN(Cc1ccccc1)CC(O)COc1ccc(CNCCc2ccncc2)cc1 (centres undefined) ?
Mcl1 Bid PPI: inactive; Mcl1-Noxa inh: inactive; Bim-Mcl-1: inactive; NCF1 inh: inactive; 14-3-3 Bad PPI: 86

Results for c1cn(-c2ccc(-c3ccnc4ncnn34)cc2)cn1 ?
Mcl1 Bid PPI: inactive; Mcl1-Noxa inh: inactive; Bim-Mcl-1: inactive; NCF1 inh: inactive; 14-3-3 Bad PPI: inactive

What do the screens show for `Cc1[nH]n(-c2ccc(F)cc2)c(=O)c1/C=N/c1sc2c(c1C#N)CCCC2`?
Mcl1 Bid PPI: inactive; Mcl1-Noxa inh: inactive; Bim-Mcl-1: inactive; NCF1 inh: inactive; 14-3-3 Bad PPI: 81

How did O=C(Nc1ccc2c(c1)C(=O)NC2=O)c1ccc(Cl)s1 do in these assays?
Mcl1 Bid PPI: inactive; Mcl1-Noxa inh: inactive; Bim-Mcl-1: inactive; NCF1 inh: inactive; 14-3-3 Bad PPI: inactive

Results for N#C/C(=C\c1ccc(N2CCCCC2)o1)C(N)=O ?
Mcl1 Bid PPI: inactive; Mcl1-Noxa inh: inactive; Bim-Mcl-1: inactive; NCF1 inh: inactive; 14-3-3 Bad PPI: inactive

How did O=C(O)C[C@@H](O)C(=O)O do in these assays?
Mcl1 Bid PPI: inactive; Mcl1-Noxa inh: inactive; Bim-Mcl-1: inactive; NCF1 inh: inactive; 14-3-3 Bad PPI: inactive
